Where a chain is given by its changes, count along the chain named. In all, about 16,000 sequences were measured (“ka relative to ugcaugu”: median about 0.0091, highest 2% from about 0.032 on). For the sample, the highest values were picked, then their nearest neighbours and some sequences at random.
T1: RBFOX1 RRM (Homo sapiens, UniProt Q9NWB1 109-208)
T1 sequence: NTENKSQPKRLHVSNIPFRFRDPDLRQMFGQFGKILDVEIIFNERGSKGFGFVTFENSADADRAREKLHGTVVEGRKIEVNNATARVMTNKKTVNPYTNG

B1: ACAACCU (DNA:RNA)
RNA: GGGAGACCGGAAUUCAGAUUGUCCACAACCUUUAAAUCCCGUCGUAGCCACCA
DNA 1: CAATCTGAATTCCGGTCTCCC
DNA 2: TGGTGGCTACGACGGGATT
B2: AGCGAAA (DNA:RNA)
RNA: B1 RNA with C26G, A27C, A28G, C29A, C30A, U31A
DNA 1: CAATCTGAATTCCGGTCTCCC
DNA 2: TGGTGGCTACGACGGGATT
B3: UUUUUGU (DNA:RNA)
RNA: B1 RNA with A25U, C26U, A27U, A28U, C29U, C30G
DNA 1: CAATCTGAATTCCGGTCTCCC
DNA 2: TGGTGGCTACGACGGGATT
B4: UCGUCCC (DNA:RNA)
RNA: B1 RNA with A25U, A27G, A28U, U31C
DNA 1: CAATCTGAATTCCGGTCTCCC
DNA 2: TGGTGGCTACGACGGGATT
B5: ACAGACA (DNA:RNA)
RNA: B1 RNA with A28G, C29A, U31A
DNA 1: CAATCTGAATTCCGGTCTCCC
DNA 2: TGGTGGCTACGACGGGATT
B6: UCACUAC (DNA:RNA)
RNA: B1 RNA with A25U, A28C, C29U, C30A, U31C
DNA 1: CAATCTGAATTCCGGTCTCCC
DNA 2: TGGTGGCTACGACGGGATT
B7: GGCAAAG (DNA:RNA)
RNA: B1 RNA with A25G, C26G, A27C, C29A, C30A, U31G
DNA 1: CAATCTGAATTCCGGTCTCCC
DNA 2: TGGTGGCTACGACGGGATT
B8: UGGAUCC (DNA:RNA)
RNA: B1 RNA with A25U, C26G, A27G, C29U, U31C
DNA 1: CAATCTGAATTCCGGTCTCCC
DNA 2: TGGTGGCTACGACGGGATT
B9: UGGAGAU (DNA:RNA)
RNA: B1 RNA with A25U, C26G, A27G, C29G, C30A
DNA 1: CAATCTGAATTCCGGTCTCCC
DNA 2: TGGTGGCTACGACGGGATT
B10: UGUCGUG (DNA:RNA)
RNA: GGGAGACCGGAAUUCAGAUUGUCCUGUCGUGUUAAAUCCCGUCGUAGCCACCA
DNA 1: CAATCTGAATTCCGGTCTCCC
DNA 2: TGGTGGCTACGACGGGATT
B11: UGGAAUG (DNA:RNA)
RNA: B10 RNA with U27G, C28A, G29A
DNA 1: CAATCTGAATTCCGGTCTCCC
DNA 2: TGGTGGCTACGACGGGATT
B12: UGGAGUG (DNA:RNA)
RNA: B10 RNA with U27G, C28A
DNA 1: CAATCTGAATTCCGGTCTCCC
DNA 2: TGGTGGCTACGACGGGATT
B13: UGGAUCG (DNA:RNA)
RNA: B10 RNA with U27G, C28A, G29U, U30C
DNA 1: CAATCTGAATTCCGGTCTCCC
DNA 2: TGGTGGCTACGACGGGATT
B14: UGUCUUG (DNA:RNA)
RNA: B10 RNA with G29U
DNA 1: CAATCTGAATTCCGGTCTCCC
DNA 2: TGGTGGCTACGACGGGATT
B15: UGGAGAA (DNA:RNA)
RNA: B10 RNA with U27G, C28A, U30A, G31A
DNA 1: CAATCTGAATTCCGGTCTCCC
DNA 2: TGGTGGCTACGACGGGATT
B16: UGGAGAG (DNA:RNA)
RNA: B10 RNA with U27G, C28A, U30A
DNA 1: CAATCTGAATTCCGGTCTCCC
DNA 2: TGGTGGCTACGACGGGATT
B17: UGUCGUC (DNA:RNA)
RNA: B10 RNA with G31C
DNA 1: CAATCTGAATTCCGGTCTCCC
DNA 2: TGGTGGCTACGACGGGATT
B18: UGGAUCU (DNA:RNA)
RNA: B1 RNA with A25U, C26G, A27G, C29U
DNA 1: CAATCTGAATTCCGGTCTCCC
DNA 2: TGGTGGCTACGACGGGATT
B19: UGUUGUC (DNA:RNA)
RNA: B10 RNA with C28U, G31C
DNA 1: CAATCTGAATTCCGGTCTCCC
DNA 2: TGGTGGCTACGACGGGATT
B20: CAGAAAA (DNA:RNA)
RNA: B1 RNA with A25C, C26A, A27G, C29A, C30A, U31A
DNA 1: CAATCTGAATTCCGGTCTCCC
DNA 2: TGGTGGCTACGACGGGATT

target: T1, RBFOX1 RRM; assay: EMSA; HiTS-Eq, 1 nM pool, 10 min; buffer printed only for the single-RNA assays: 10 mM Tris pH 7.5, 150 mM NaCl, 3.4 mM EDTA, 0.001% NP-40, 30 C; conditions: tags: His6 N-terminal (pET28a); label: 5' 32P
Summary of the method: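 Relative association constants, normalised to the cognate motif, were derived by comparing read counts of each RNA species with those of the control reaction. The RNA sequenced was the free fraction, separated by 8% native PAGE after a 10 min equilibration in 50 µL of 1 nM 5′-radiolabelled RNA (7 randomized nucleotides) with increasing concentrations of purified wild-type or mutant RbFox RRM.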

Q: How did the binding signal turn out when B1 was run?
A: 0.000511 KA relative to UGCAUGU

Q: Which binding signal does the source give for B2 here?
A: 0.0048 KA relative to UGCAUGU

Q: For B3, which binding signal is on record?
A: 0.0281 KA relative to UGCAUGU

Q: Which binding signal does the source give for B4 here?
A: 0.00735 KA relative to UGCAUGU

Q: With B5 as the binder, how does the binding signal read?
A: 0.00018 KA relative to UGCAUGU

Q: How did the binding signal turn out when B6 was run?
A: 0.000713 KA relative to UGCAUGU

Q: Which binding signal does the source give for B7 here?
A: 0.00447 KA relative to UGCAUGU

Q: B8 was tested. Which binding signal did it give?
A: 0.0229 KA relative to UGCAUGU

Q: For B9, which binding signal is on record?
A: 0.0283 KA relative to UGCAUGU

Q: For B10, which binding signal is on record?
A: 0.0277 KA relative to UGCAUGU

Q: For B11, which binding signal is on record?
A: 0.0953 KA relative to UGCAUGU

Q: Which binding signal does the source give for B12 here?
A: 0.0323 KA relative to UGCAUGU

Q: B13 was tested. Which binding signal did it give?
A: 0.0333 KA relative to UGCAUGU

Q: B14 was tested. Which binding signal did it give?
A: 0.0447 KA relative to UGCAUGU

Q: For B15, which binding signal is on record?
A: 0.0194 KA relative to UGCAUGU

Q: How did the binding signal turn out when B16 was run?
A: 0.0249 KA relative to UGCAUGU

Q: With B17 as the binder, how does the binding signal read?
A: 0.0214 KA relative to UGCAUGU

Q: Which binding signal does the source give for B18 here?
A: 0.0236 KA relative to UGCAUGU

Q: How did the binding signal turn out when B19 was run?
A: 0.0242 KA relative to UGCAUGU

Q: B20 was tested. Which binding signal did it give?
A: 0.000855 KA relative to UGCAUGU

Source: article PMC9911399, “Two distinct binding modes provide the RNA-binding protein RbFox with extraordinary sequence specificity”
